Assay results as given in PubChem BioAssay (EPA / NIEHS).
Records with an inconclusive call do not appear. More than one record can exist for a structure, and the calls need not agree. Activity calls are given as the source filed them. How the source made its calls, unless noted: active means hit-call score of the fitted dose curve at least 0.9, where 1 is the maximum; inconclusive means response in the unintended direction; inactive means score below 0.9.

How the values were obtained:
[1] = test system: guinea pig Dopamine Transporter (DAT), gene 100714898; assay: NVS_TR_gDAT: NovaScreen (NVS) Transporter Assay for guinea pig Dopamine Transporter (DAT) (AID 2283369);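 further: active compounds lower bound radioligand signal relative to DMSO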
In short: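 Radioligand displacement on membranes from guinea pig striatum, 2 h exposure, bound label counted by filtration and scintillation. Tested at 25 uM in duplicate, then actives in concentration series to 50 uM; DMSO as negative control.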

[2] = target: human Serotonin Transporter (SERT), SLC6A4 (gene 6532) (UniProt P31645); assay: NVS_TR_hSERT: NovaScreen (NVS) Transporter Assay for human Serotonin Transporter (SERT) (AID 2283372)
human Serotonin Transporter (SERT), SLC6A4 (gene 6532), sequence (P31645 whole entry, looked up): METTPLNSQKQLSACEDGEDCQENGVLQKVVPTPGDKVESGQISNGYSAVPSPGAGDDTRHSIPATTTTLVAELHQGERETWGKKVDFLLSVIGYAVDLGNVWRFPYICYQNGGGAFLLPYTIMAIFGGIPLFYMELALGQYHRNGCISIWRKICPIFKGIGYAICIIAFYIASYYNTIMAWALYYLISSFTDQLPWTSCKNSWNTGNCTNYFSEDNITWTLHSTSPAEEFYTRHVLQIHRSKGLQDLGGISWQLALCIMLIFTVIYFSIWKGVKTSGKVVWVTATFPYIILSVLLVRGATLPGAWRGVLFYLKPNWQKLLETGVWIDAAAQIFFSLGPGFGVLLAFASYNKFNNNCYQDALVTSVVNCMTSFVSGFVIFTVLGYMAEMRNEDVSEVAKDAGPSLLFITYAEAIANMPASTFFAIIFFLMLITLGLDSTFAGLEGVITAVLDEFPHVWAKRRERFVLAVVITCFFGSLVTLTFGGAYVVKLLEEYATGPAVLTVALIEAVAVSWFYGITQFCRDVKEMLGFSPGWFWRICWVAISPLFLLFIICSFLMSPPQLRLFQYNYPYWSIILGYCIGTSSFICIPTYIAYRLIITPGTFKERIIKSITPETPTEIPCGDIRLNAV
In short: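 Human platelet membrane preparation; displacement of radioligand from serotonin transporter measured after 1 h by filtration and scintillation counting. Single 25 uM duplicate screen, then concentration series for actives, with DMSO as negative baseline.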

[3] = target: human Dopamine Transporter (DAT), SLC6A3 (gene 6531) (UniProt Q01959); assay: NVS_TR_hDAT: NovaScreen (NVS) Transporter Assay for human Dopamine Transporter (DAT) (AID 2283374);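 further: activity means loss of bound radioligand signal relative to DMSO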
human Dopamine Transporter (DAT), SLC6A3 (gene 6531), sequence (Q01959 whole entry, looked up): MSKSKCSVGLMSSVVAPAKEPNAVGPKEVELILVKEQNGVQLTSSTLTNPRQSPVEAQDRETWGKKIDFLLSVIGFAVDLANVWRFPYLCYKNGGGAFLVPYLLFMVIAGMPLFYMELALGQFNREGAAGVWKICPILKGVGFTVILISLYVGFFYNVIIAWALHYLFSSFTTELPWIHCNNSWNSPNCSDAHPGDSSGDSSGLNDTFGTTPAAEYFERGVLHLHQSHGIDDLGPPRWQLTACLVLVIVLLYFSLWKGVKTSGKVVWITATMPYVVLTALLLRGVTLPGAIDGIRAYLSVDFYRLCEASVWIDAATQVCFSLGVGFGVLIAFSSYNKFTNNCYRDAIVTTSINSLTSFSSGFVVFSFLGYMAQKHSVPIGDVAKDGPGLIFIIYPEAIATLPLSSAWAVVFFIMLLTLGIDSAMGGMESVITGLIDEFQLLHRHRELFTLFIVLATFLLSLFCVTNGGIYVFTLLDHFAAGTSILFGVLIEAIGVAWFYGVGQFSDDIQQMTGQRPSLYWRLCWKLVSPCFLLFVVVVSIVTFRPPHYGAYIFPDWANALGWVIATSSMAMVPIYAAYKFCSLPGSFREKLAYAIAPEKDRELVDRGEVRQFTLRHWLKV
In short: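 hDAT membranes + tritiated/iodinated radioligand, competitive displacement; 1 h; filter scintillation readout. Single conc 25 uM (duplicate), then conc-response for actives. DMSO = negative control.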

[4] = target: rat Serotonin Transporter (SERT), Slc6a4 (gene 25553) (UniProt P31652); assay: NVS_TR_rSERT: NovaScreen (NVS) Transporter Assay for rat Serotonin Transporter (SERT) (AID 2283375)
rat Serotonin Transporter (SERT), Slc6a4 (gene 25553), sequence (P31652 whole entry, looked up): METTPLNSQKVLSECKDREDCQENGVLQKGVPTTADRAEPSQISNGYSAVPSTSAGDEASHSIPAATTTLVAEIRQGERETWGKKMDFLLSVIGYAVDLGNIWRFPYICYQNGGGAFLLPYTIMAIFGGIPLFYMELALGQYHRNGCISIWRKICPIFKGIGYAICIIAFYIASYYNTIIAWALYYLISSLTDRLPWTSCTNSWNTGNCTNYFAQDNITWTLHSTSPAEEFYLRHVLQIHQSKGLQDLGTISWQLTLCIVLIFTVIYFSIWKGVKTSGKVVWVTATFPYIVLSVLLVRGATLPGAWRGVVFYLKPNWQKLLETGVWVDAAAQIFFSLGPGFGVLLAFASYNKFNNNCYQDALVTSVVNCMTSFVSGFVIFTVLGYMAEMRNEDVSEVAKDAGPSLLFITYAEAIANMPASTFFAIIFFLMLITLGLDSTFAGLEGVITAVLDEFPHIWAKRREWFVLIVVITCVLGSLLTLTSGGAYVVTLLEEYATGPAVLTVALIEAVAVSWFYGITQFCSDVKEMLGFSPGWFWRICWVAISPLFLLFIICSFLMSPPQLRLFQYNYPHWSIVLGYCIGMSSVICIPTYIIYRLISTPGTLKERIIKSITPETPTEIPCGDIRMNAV
In short: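 Radioligand binding with competitive displacement on rat forebrain membrane preparations, counted by filtration and scintillation after 1 h. Primary single-point duplicates at 25 uM; active chemicals followed up in concentration-response. DMSO served as baseline.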

[5] = target: Estrogen receptor beta (Homo sapiens) (UniProt Q92731); assay: OT_ER_ERbERb_1440: Odyssey Thera (OT) 24-hour HEK293T Protein-Complementation Assay for Estrogen Receptor-beta/-beta Homodimer (AID 2283380);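 further: scored as signal increase over DMSO baseline for both agonists and antagonists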
Estrogen receptor beta (Homo sapiens), sequence (Q92731 whole entry, looked up, the tested form may be a part): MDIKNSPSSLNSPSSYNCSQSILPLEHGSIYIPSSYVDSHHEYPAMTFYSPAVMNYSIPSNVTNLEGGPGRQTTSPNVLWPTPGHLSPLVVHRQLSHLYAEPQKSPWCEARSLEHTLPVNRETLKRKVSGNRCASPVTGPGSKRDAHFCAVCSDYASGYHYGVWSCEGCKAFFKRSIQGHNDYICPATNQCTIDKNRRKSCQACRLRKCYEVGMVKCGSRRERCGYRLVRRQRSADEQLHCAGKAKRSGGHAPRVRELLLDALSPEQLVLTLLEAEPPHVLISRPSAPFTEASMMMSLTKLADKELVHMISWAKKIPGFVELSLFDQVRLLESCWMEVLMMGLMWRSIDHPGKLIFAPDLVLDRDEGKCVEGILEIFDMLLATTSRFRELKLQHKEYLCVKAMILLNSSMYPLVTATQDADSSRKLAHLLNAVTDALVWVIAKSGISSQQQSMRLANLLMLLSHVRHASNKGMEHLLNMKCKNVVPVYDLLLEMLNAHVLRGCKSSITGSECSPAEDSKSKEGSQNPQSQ
In short: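 HEK293T cells stably expressing ER beta LBD (aa 310-547) homodimer fragment-complementation reporter, dosed 24 h. Cells formaldehyde-fixed, Draq5-stained; gain in nuclear (agonist) or nuclear plus cytoplasmic (antagonist) fluorescence versus DMSO read by laser scanning cytometry.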

[6] = target: Estrogen receptor (Homo sapiens) (UniProt P03372); assay: OT_ERa_GFPERaERE_0480: Odyssey Thera (OT) 8-hour HeLa Transcription Induction Assay for Estrogen Receptor (AID 2283381; active means hit-call score of the fitted dose curve at least 0.9, where 1 is the maximum; inactive means score below 0.9)
Estrogen receptor (Homo sapiens), sequence (P03372 whole entry, looked up): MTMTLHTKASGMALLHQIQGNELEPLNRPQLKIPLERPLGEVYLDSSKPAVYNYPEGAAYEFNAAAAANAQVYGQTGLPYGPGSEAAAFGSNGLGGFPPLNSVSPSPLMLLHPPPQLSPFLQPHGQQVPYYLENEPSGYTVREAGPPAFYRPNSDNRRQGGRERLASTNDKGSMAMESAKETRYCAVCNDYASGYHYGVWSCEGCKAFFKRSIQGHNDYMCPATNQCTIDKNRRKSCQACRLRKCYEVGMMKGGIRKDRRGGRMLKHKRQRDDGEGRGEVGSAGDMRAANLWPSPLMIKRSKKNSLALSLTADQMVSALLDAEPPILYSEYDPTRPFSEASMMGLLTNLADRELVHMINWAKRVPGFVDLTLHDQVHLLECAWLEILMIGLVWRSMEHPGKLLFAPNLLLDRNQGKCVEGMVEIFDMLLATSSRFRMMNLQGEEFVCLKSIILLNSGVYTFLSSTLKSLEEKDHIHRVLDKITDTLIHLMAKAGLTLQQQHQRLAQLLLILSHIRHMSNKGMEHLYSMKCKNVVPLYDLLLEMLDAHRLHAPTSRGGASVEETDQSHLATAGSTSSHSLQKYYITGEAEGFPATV
In short: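 An 8 h HeLa transcription-induction format with a GFP reporter under ERE control, read by fluorescence microscopy; single endpoint fitted positively with DMSO as baseline.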

[7] = target: Retinoic acid receptor RXR-alpha (Homo sapiens) (UniProt P19793); assay: OT_NURR1_NURR1RXRa_0480: Odyssey Thera (OT) 8-hour HEK293T Protein Complementation Assay for Nurr1/retinoid X receptor (RXR) (AID 2283385)
Retinoic acid receptor RXR-alpha (Homo sapiens), sequence (P19793 whole entry, looked up, the tested form may be a part): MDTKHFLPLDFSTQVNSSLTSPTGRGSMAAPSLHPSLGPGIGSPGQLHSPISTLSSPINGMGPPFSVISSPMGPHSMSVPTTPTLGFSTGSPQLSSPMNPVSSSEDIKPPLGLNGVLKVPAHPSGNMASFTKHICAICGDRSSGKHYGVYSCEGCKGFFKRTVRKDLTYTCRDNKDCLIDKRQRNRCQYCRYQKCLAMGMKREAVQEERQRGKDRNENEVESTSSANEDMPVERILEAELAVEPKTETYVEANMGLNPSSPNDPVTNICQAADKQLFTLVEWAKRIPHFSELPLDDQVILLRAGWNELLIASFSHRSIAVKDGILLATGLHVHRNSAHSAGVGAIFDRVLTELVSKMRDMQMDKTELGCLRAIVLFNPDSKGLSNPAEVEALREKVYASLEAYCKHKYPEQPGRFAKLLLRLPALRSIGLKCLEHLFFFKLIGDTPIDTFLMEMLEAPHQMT
In short: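 Gain in fluorescent complementation signal over DMSO, measured 8 hours after chemical dosing of human kidney HEK293T cells, indicated enhanced Nurr1–RXRα association.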

[8] = target: Retinoic acid receptor RXR-alpha (Homo sapiens) (UniProt P19793); assay: OT_NURR1_NURR1RXRa_1440: Odyssey Thera (OT) 24-hour HEK293T Protein Complementation Assay for Nurr1/retinoid X receptor (RXR) (AID 2283386)
In short: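 Cell-based binding reporter: HEK293T cells, 24 h exposure, fluorescence-detected fragment complementation, DMSO as baseline.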

[9] = target: Peroxisome proliferator-activated receptor gamma (Homo sapiens) (UniProt P37231); assay: OT_PPARg_PPARgSRC1_0480: Odyssey Thera (OT) 8-hour Protein-Complementation Assay for Peroxisome Proliferator-activated Receptor Gamma / SRC-1 Co-activator (AID 2283387);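 further: nuclear to cytoplasmic split Venus YFP fluorescence ratio reporting PPARg SRC-1 interaction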
In short: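 Split-YFP (IFP1/IFP2) PPARg/SRC-1 reporter, HEK293T, 37 °C, 5% CO2; 8 h compound; formaldehyde fix + Draq5; high-content imaging, N/C ratio, ≥350 cells/image, positive direction vs DMSO.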

[10] = target: Peroxisome proliferator-activated receptor gamma (Homo sapiens) (UniProt P37231); assay: OT_PPARg_PPARgSRC1_1440: Odyssey Thera (OT) 24-hour Protein-Complementation Assay for Peroxisome Proliferator-activated Receptor Gamma/ SRC-1 Co-activator (AID 2283388);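 further: nuclear to cytoplasmic ratio of reconstituted Venus YFP fluorescence in fixed imaged cells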
In short: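 Readout is the 488 nm N/C fluorescence ratio from fixed, Draq5-stained HEK293T cells after 24 h compound exposure. Cells carried transiently transfected PPARg and SRC-1 fused to Venus fragments, transfected 48 h before treatment.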

[11] = CEETOX_H295R_11DCORT: CeeTox H295R High-throughput Steroidogenesis Assay for 11-Deoxycortisol (11DCORT) (AID 2283432; active means hit-call score of the fitted dose curve at least 0.9, where 1 is the maximum; inactive means score below 0.9;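 on AC50: human adrenal H295R cells prestimulated with 10 µM forskolin for 48 h; 11-deoxycortisol secreted into the medium measured by LC-MS/MS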); details: actives raise or lower the signal
In short: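 Steroidogenesis in human H295R cells: 48 h chemical exposure after forskolin priming, 11-deoxycortisol measured by LC-MS/MS.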

[12] = CEETOX_H295R_OHPREG: CeeTox H295R High-throughput Steroidogenesis Assay for OH-Pregnenolone (OHPREG) (AID 2283434; active means hit-call score of the fitted dose curve at least 0.9, where 1 is the maximum; inactive means score below 0.9); details: actives raise or lower the signal
In short: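 H295R, 10 uM forskolin pre-stim 48 h; test chemical 48 h, 0.1% DMSO final. MTBE extraction, reverse-phase C18 HPLC-ESI+ MS/MS of medium. Gain/loss vs DMSO; viability by MTT in same wells.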

[13] = target: Estrogen receptor (Homo sapiens) (UniProt P03372); assay: OT_ERa_GFPERaERE_0120: Odyssey Thera (OT) 2-hour HeLa Transcription Induction Assay for Estrogen Receptor (AID 2283382)
In short: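 Two-hour compound treatment of HeLa cells preceded microscopy imaging of an inducible fluorescent reporter. Image-based quantification gave one endpoint, analysed for signal increase relative to DMSO controls.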

[14] = target: Norway rat Vesicular Monoamine Transporter (VMAT2), neurotransmitter transporter, Slc18a2 (gene 25549) (UniProt Q01827); assay: NVS_TR_rVMAT2: NovaScreen (NVS) Transporter Assay for Norway rat Vesicular Monoamine Transporter (VMAT2), neurotransmitter transporter (AID 2283376);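 further: actives lower the bound radioligand signal below the DMSO level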
In short: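 Filter-based scintillation counting of radioligand bound to rat forebrain-derived VMAT2 protein, cell-free, 1 h post-dose. Signal loss relative to DMSO control scored; single-concentration duplicate screen (25 uM) followed by concentration-response testing of actives.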

[15] = target: human Norepinephrine Transporter (NET), SLC6A2 (gene 6530) (UniProt P23975); assay: NVS_TR_hNET: NovaScreen (NVS) Transporter Assay for human Norepinephrine Transporter (NET) (AID 2283377);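 further: cell-free membrane protein extracted from CHO cells expressing human NET; displacement of radioligand from human NET seen as loss of scintillation signal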
human Norepinephrine Transporter (NET), SLC6A2 (gene 6530), sequence (P23975 whole entry, looked up): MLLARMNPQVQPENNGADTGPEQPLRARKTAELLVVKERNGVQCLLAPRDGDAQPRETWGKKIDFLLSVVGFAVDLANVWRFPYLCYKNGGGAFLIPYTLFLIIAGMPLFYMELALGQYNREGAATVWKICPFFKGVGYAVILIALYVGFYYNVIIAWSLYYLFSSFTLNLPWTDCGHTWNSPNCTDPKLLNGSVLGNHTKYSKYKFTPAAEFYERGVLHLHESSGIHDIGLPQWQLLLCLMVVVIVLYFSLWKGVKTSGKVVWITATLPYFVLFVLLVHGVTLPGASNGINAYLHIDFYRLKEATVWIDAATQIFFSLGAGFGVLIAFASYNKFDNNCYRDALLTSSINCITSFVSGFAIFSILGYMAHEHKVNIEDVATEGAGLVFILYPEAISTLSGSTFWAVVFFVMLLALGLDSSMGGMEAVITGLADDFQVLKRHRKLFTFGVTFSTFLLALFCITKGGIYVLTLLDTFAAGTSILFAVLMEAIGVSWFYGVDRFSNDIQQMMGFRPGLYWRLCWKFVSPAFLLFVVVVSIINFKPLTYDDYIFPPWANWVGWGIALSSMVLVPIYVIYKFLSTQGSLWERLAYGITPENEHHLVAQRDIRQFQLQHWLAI
In short: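 CHO cell extracts expressing the transporter; tritiated or iodinated tracer displaced competitively; filtration plus scintillation readout at 1 h. Single-point duplicates at 25 uM, concentration series for follow-up; activity = signal drop relative to DMSO.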

[16] = target: Agonist Androgen Response Element (ARE), AR (gene 367) (UniProt P10275); assay: OT_AR_ARELUC_AG_1440: Odyssey Thera (OT) 24-hour CHO-K1 Luciferase Assay for Agonist Androgen Response Element (ARE) (AID 2283379)
In short: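 Gain-of-signal reporter endpoint: cells (CHO-K1, hamster) are treated 24 h, luciferin/ATP reagent added, and luminescence compared with DMSO baseline.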

[17] = target: Bile acid receptor (Homo sapiens) (UniProt Q96RI1); assay: OT_FXR_FXRSRC1_0480: Odyssey Thera (OT) 8-hour HEK293T Protein-Complementation Assay for Farnesoid X receptor/SRC-1 Co-activator (AID 2283383)
Bile acid receptor (Homo sapiens), sequence (Q96RI1 whole entry, looked up): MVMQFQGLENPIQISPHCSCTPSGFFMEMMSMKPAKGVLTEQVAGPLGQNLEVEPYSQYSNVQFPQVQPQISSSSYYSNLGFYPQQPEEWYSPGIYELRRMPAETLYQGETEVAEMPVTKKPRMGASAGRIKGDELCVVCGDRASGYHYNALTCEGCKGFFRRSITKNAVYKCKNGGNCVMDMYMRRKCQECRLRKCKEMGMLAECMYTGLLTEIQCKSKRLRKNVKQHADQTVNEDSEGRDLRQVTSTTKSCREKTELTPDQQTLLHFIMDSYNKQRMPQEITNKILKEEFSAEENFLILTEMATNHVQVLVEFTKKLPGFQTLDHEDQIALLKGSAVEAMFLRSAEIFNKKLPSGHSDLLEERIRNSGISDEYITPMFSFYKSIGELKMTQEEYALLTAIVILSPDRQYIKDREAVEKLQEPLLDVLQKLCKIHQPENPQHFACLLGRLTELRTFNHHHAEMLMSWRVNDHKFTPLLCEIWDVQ
In short: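 Readings were taken 8 h after dosing HEK293T cells in a split-reporter complementation format pairing FXR with SRC-1. Increased fluorescence relative to DMSO-treated wells defined activity.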

[18] = target: Bile acid receptor (Homo sapiens) (UniProt Q96RI1); assay: OT_FXR_FXRSRC1_1440: Odyssey Thera (OT) 24-hour HEK293T Protein-Complementation Assay for Farnesoid X receptor/SRC-1 Co-activator (AID 2283384)
In short: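 Single endpoint, analysed for increased fluorescence against DMSO controls. HEK293T cells carrying FXR and SRC-1 linked to complementary reporter halves were exposed to chemicals for 24 h before reading.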

[19] = test system: rat Norepinephrine Transporter (NET), gene 83511; assay: NVS_TR_rNET: NovaScreen (NVS) Transporter Assay for rat Norepinephrine Transporter (NET) (AID 2283373)
In short: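 Competitive radioligand displacement at the rat NET using forebrain membrane preparations, 1 h incubation, filter-based scintillation readout. Primary testing in duplicate at a single 25 uM concentration; confirmed actives retested across concentrations.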

[20] = target: mouse Estrogen Receptor alpha (Era), Esr1 (gene 13982) (UniProt P19785); assay: NVS_NR_mERa: NovaScreen (NVS) Nuclear Receptor Binding Assay for mouse Estrogen Receptor alpha (Era) (AID 2283378);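 further: hit means loss of bound radioligand signal relative to DMSO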
In short: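 Filter radiodetection of radioligand displacement from extracted receptor protein, measured 18 h post-dose. Single 25 uM concentration in duplicate initially, with concentration-series follow-up. Binding loss fitted relative to DMSO.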

Measured: AC50

CCOC(=O)C(C)OC(=O)c1cc(Oc2ccc(C(F)(F)F)cc2Cl)ccc1[N+](=O)[O-] (stereo not given)
active: [3] 7.94 µM
not listed: [13] | [14] | [15] | [16] | [17] | [18] | [19] | [20]
inactive: all other assays above

CCOc1nc(F)cc2nc(S(=O)(=O)Nc3c(Cl)cccc3Cl)nn12
inactive: [2] | [4] | [5] | [6] | [13] | [7] | [8] | [9] | [10]

CCCCC(O)(Cn1cncn1)c1ccc(Cl)cc1Cl (stereo not given)
active: [3] 2.25 µM | [14] 15 µM | [15] 13.3 µM | [13] 77.5 µM | [18] 34.9 µM
inactive: [16] | [5] | [6] | [17] | [9] | [10]

CC1(C)C(C=C(Cl)Cl)C1C(=O)OC(C#N)c1cccc(Oc2ccccc2)c1 (stereo not given)
inactive: [5] | [6] | [7] | [8] | [9] | [10] | [11] | [12]
active: [1] 9.19 µM | [3] 6.48 µM | [15] 12.2 µM

CCOP(=S)(OCC)Oc1nc(Cl)n(C(C)C)n1
inactive: [14] | [6] | [13] | [9] | [10] | [11] | [12]

Cn1c(-c2ccccc2)cc(-c2ccccc2)[n+]1C
active: [15] 2.75 µM
inactive: [19] | [5] | [6] | [13] | [7] | [8] | [9] | [10]

CC(C)NC(=O)N1CC(=O)N(c2cc(Cl)cc(Cl)c2)C1=O
active: [12] 10.3 µM
inactive: [14] | [6] | [9] | [10]

CCN(CC)C(=O)C(C)Oc1cccc2ccccc12 (stereo not given)
active: [3] 10.4 µM | [17] 32.6 µM | [18] 31.3 µM
inactive: [5] | [6] | [13] | [7] | [8] | [9] | [10] | [12]

C=C(C)CN(CC)c1c([N+](=O)[O-])cc(C(F)(F)F)cc1[N+](=O)[O-]
inactive: [4] | [5] | [6] | [7] | [8] | [9] | [10]
active: [3] 7.64 µM | [15] 7.07 µM | [13] 12.1 µM

Cc1c(COC(=O)[C@@H]2[C@H](/C=C(\Cl)C(F)(F)F)C2(C)C)cccc1-c1ccccc1
inactive: [5] | [6] | [17] | [18] | [7] | [8] | [9] | [10] | [12]
active: [15] 0.345 µM

COC(=O)NC(=S)Nc1ccccc1NC(=S)NC(=O)OC
inactive: [20] | [5] | [6] | [13] | [17] | [18] | [8] | [9] | [10] | [11] | [12]

COc1ccc(-c2ccccc2)cc1NNC(=O)OC(C)C
inactive: [16] | [5] | [6] | [17] | [18] | [7] | [8] | [9] | [10]

COP(=S)(OC)Oc1ccc([N+](=O)[O-])c(C)c1
inactive: [5] | [6] | [13] | [7] | [8] | [9] | [10] | [12]
active: [2] 1.99 µM | [3] 4.96 µM | [4] 3.37 µM | [17] 21.3 µM | [18] 29.8 µM | [11] 6.36 µM

CSC(=O)c1c(C(F)F)nc(C(F)(F)F)c(C(=O)SC)c1CC(C)C
inactive: [3] | [6] | [7] | [8] | [9] | [10]
active: [5] 21.5 µM | [8] 69.6 µM

CC(C)(C)C(=O)C(Oc1ccc(Cl)cc1)n1cncn1 (stereo not given)
active: [3] 0.238 µM | [11] 58.9 µM | [12] 21.6 µM
inactive: [5] | [6] | [7] | [9] | [10]
